{"source": "the supplement of paper PMC6992640", "data": [{"system": "HCI01 (cells of a triple-negative basal-like breast cancer xenograft)", "assay": "cell viability of combination (% of vehicle); higher = less cytotoxic", "conditions": "1 µM; 72 h; partner dose: 10 nM", "method": "(§1)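 PDX cells were treated for 72 h with each drug at 1 µM plus afatinib (10 nM; 1 µM for WHIM30). Luciferase viability is expressed as percent of vehicle.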", "values": [{"compound": "CC(C)COc1ccc(CNC(=O)N(Cc2ccc(F)cc2)C2CCN(C)CC2)cc1", "note": "[Pimavanserin] + CN(C)C/C=C/C(=O)Nc1cc2c(Nc3ccc(F)c(Cl)c3)ncnc2cc1O[C@H]1CCOC1 [Afatinib]", "cell viability of combination": 52.8}, {"compound": "C1=C\\COCc2cc(ccc2OCCN2CCCC2)Nc2nccc(n2)-c2cccc(c2)COC/1", "note": "[Pacritinib] + CN(C)C/C=C/C(=O)Nc1cc2c(Nc3ccc(F)c(Cl)c3)ncnc2cc1O[C@H]1CCOC1 [Afatinib]", "cell viability of combination": 37.8}, {"compound": "Cc1cn(-c2cc(NC(=O)c3ccc(C)c(Nc4nccc(-c5cccnc5)n4)c3)cc(C(F)(F)F)c2)cn1", "note": "[Nilotinib(AMN-107)] + CN(C)C/C=C/C(=O)Nc1cc2c(Nc3ccc(F)c(Cl)c3)ncnc2cc1O[C@H]1CCOC1 [Afatinib]", "cell viability of combination": 45.9}, {"compound": "CCCCCCCCCCCC1=C(O)C(=O)C=C(O)C1=O", "note": "[Embelin] + CN(C)C/C=C/C(=O)Nc1cc2c(Nc3ccc(F)c(Cl)c3)ncnc2cc1O[C@H]1CCOC1 [Afatinib]", "cell viability of combination": 52.9}, {"compound": "Clc1ccc(C(Cn2ccnc2)OCc2ccc(Sc3ccccc3)cc2)c(Cl)c1.O=[N+]([O-])O", "note": "(stereo unspecified) [Fenticonazole Nitrate] + CN(C)C/C=C/C(=O)Nc1cc2c(Nc3ccc(F)c(Cl)c3)ncnc2cc1O[C@H]1CCOC1 [Afatinib]", "cell viability of combination": 49.2}, {"compound": "Cc1nc(Nc2ncc(C(=O)Nc3c(C)cccc3Cl)s2)cc(N2CCN(CCO)CC2)n1", "note": "+ CN(C)C/C=C/C(=O)Nc1cc2c(Nc3ccc(F)c(Cl)c3)ncnc2cc1O[C@H]1CCOC1 [Afatinib]", "cell viability of combination": 41.5}, {"compound": "CCCCc1oc2ccc(NS(C)(=O)=O)cc2c1C(=O)c1ccc(OCCCN(CCCC)CCCC)cc1.Cl", "note": "[Dronedarone HCl] + CN(C)C/C=C/C(=O)Nc1cc2c(Nc3ccc(F)c(Cl)c3)ncnc2cc1O[C@H]1CCOC1 [Afatinib]", "cell viability of combination": 54.4}, {"compound": "COc1cc2c(Oc3ccc(NC(=O)C4(C(=O)Nc5ccc(F)cc5)CC4)cc3F)ccnc2cc1OCCCN1CCOCC1", "note": "+ CN(C)C/C=C/C(=O)Nc1cc2c(Nc3ccc(F)c(Cl)c3)ncnc2cc1O[C@H]1CCOC1 [Afatinib]", "cell viability of combination": 33.9}]}, {"system": "WHIM2 (cells of a triple-negative basal-like breast cancer xenograft)", "assay": "cell viability of combination (% of vehicle); higher = less cytotoxic", "conditions": "1 µM; 72 h; partner dose: 10 nM", "method": "as §1", "values": [{"compound": "C#Cc1cccc(Nc2ncnc3cc(OCCOC)c(OCCOC)cc23)c1.Cl", "note": "[Erlotinib Hydrochloride] + CN(C)C/C=C/C(=O)Nc1cc2c(Nc3ccc(F)c(Cl)c3)ncnc2cc1O[C@H]1CCOC1 [Afatinib]", "cell viability of combination": 37.5}, {"compound": "CCCCc1oc2ccc(NS(C)(=O)=O)cc2c1C(=O)c1ccc(OCCCN(CCCC)CCCC)cc1", "note": "[Dronedarone] + CN(C)C/C=C/C(=O)Nc1cc2c(Nc3ccc(F)c(Cl)c3)ncnc2cc1O[C@H]1CCOC1 [Afatinib]", "cell viability of combination": 44.1}, {"compound": "CC(C)N=c1cc2n(-c3ccc(Cl)cc3)c3ccccc3nc-2cc1Nc1ccc(Cl)cc1", "note": "[Clofazimine] + CN(C)C/C=C/C(=O)Nc1cc2c(Nc3ccc(F)c(Cl)c3)ncnc2cc1O[C@H]1CCOC1 [Afatinib]", "cell viability of combination": 38.9}, {"compound": "CCCCc1oc2ccccc2c1C(=O)c1cc(I)c(OCCN(CC)CC)c(I)c1.Cl", "note": "[Amiodarone HCl] + CN(C)C/C=C/C(=O)Nc1cc2c(Nc3ccc(F)c(Cl)c3)ncnc2cc1O[C@H]1CCOC1 [Afatinib]", "cell viability of combination": 57.7}, {"compound": "COc1cccc2c1C(=O)c1c(O)c3c(c(O)c1C2=O)CC(O)(C(=O)CO)CC3OC1CC(N)C(O)C(C)O1.Cl", "note": "(stereo unspecified) [Doxorubicin (Adriamycin) HCl] + CN(C)C/C=C/C(=O)Nc1cc2c(Nc3ccc(F)c(Cl)c3)ncnc2cc1O[C@H]1CCOC1 [Afatinib]", "cell viability of combination": 13.6}, {"compound": "COC1=C(OC)C(=O)C(CCCCCCCCCCO)=C(C)C1=O", "note": "[Idebenone] + CN(C)C/C=C/C(=O)Nc1cc2c(Nc3ccc(F)c(Cl)c3)ncnc2cc1O[C@H]1CCOC1 [Afatinib]", "cell viability of combination": 50.1}, {"compound": "COc1ncc(-c2ccc3nccc(-c4ccnnc4)c3c2)cc1NS(=O)(=O)c1ccc(F)cc1F", "note": "+ CN(C)C/C=C/C(=O)Nc1cc2c(Nc3ccc(F)c(Cl)c3)ncnc2cc1O[C@H]1CCOC1 [Afatinib]", "cell viability of combination": 15.7}, {"compound": "CS(=O)(=O)O.Cc1c(O)cccc1C(=O)NC(CSc1ccccc1)C(O)CN1CC2CCCCC2CC1C(=O)NC(C)(C)C", "note": "(stereo unspecified) [Nelfinavir Mesylate] + CN(C)C/C=C/C(=O)Nc1cc2c(Nc3ccc(F)c(Cl)c3)ncnc2cc1O[C@H]1CCOC1 [Afatinib]", "cell viability of combination": 53.6}, {"compound": "COc1cc2nccc(Oc3ccc(NC(=O)NC4CC4)c(Cl)c3)c2cc1C(N)=O", "note": "[Lenvatinib (E7080)] + CN(C)C/C=C/C(=O)Nc1cc2c(Nc3ccc(F)c(Cl)c3)ncnc2cc1O[C@H]1CCOC1 [Afatinib]", "cell viability of combination": 32.5}, {"compound": "CC(=O)C1(O)Cc2c(O)c3c(c(O)c2C(OC2CC(N)C(O)C(C)O2)C1)C(=O)c1ccccc1C3=O.Cl", "note": "(stereo unspecified) [Idarubicin HCl] + CN(C)C/C=C/C(=O)Nc1cc2c(Nc3ccc(F)c(Cl)c3)ncnc2cc1O[C@H]1CCOC1 [Afatinib]", "cell viability of combination": 11.7}, {"compound": "COC(=O)C1=C(C)NC(C)=C(C(=O)OC2CCCN(Cc3ccccc3)C2)C1c1cccc([N+](=O)[O-])c1.Cl", "note": "(stereo unspecified) [Benidipine HCl] + CN(C)C/C=C/C(=O)Nc1cc2c(Nc3ccc(F)c(Cl)c3)ncnc2cc1O[C@H]1CCOC1 [Afatinib]", "cell viability of combination": 51.4}, {"compound": "CC(C)C(=O)OCC(=O)[C@@]12O[C@H](C3CCCCC3)O[C@@H]1C[C@H]1[C@@H]3CCC4=CC(=O)C=C[C@]4(C)[C@H]3[C@@H](O)C[C@@]12C", "note": "[Ciclesonide] + CN(C)C/C=C/C(=O)Nc1cc2c(Nc3ccc(F)c(Cl)c3)ncnc2cc1O[C@H]1CCOC1 [Afatinib]", "cell viability of combination": 41.3}, {"compound": "C[C@H]1O[C@@H](O[C@H]2[C@@H](O)C[C@H](O[C@H]3[C@@H](O)C[C@H](O[C@H]4CC[C@@]5(C)[C@H](CC[C@@H]6[C@@H]5C[C@@H](O)[C@]5(C)[C@@H](C7=CC(=O)OC7)CC[C@]65O)C4)O[C@@H]3C)O[C@@H]2C)C[C@H](O)[C@@H]1O", "note": "[Digoxin] + CN(C)C/C=C/C(=O)Nc1cc2c(Nc3ccc(F)c(Cl)c3)ncnc2cc1O[C@H]1CCOC1 [Afatinib]", "cell viability of combination": 61.3}, {"compound": "COCCn1c2c([n+](Cc3cnccn3)c1C)C(=O)c1ccccc1C2=O.[Br-]", "note": "+ CN(C)C/C=C/C(=O)Nc1cc2c(Nc3ccc(F)c(Cl)c3)ncnc2cc1O[C@H]1CCOC1 [Afatinib]", "cell viability of combination": 11.8}, {"compound": "COC(=O)C1=C(C)NC(C)=C(C(=O)OCCN(C)Cc2ccccc2)C1c1cccc([N+](=O)[O-])c1.Cl", "note": "(stereo unspecified) [Nicardipine HCl] + CN(C)C/C=C/C(=O)Nc1cc2c(Nc3ccc(F)c(Cl)c3)ncnc2cc1O[C@H]1CCOC1 [Afatinib]", "cell viability of combination": 48}, {"compound": "C=C1C(=CC=C2CCCC3(C)C2CCC3C(C)CCCC(C)(C)O)CC(O)CC1O", "note": "(stereo unspecified) [Calcitriol] + CN(C)C/C=C/C(=O)Nc1cc2c(Nc3ccc(F)c(Cl)c3)ncnc2cc1O[C@H]1CCOC1 [Afatinib]", "cell viability of combination": 31.2}, {"compound": "COc1ccc2c(O[C@H]3CC4C(=O)N(C)CCCC/C=C\\[C@H]5C[C@@]5(C(=O)NS(=O)(=O)C5CC5)NC(=O)[C@@H]4C3)cc(-c3nc(C(C)C)cs3)nc2c1C", "note": "(stereo partly specified) [Simeprevir] + CN(C)C/C=C/C(=O)Nc1cc2c(Nc3ccc(F)c(Cl)c3)ncnc2cc1O[C@H]1CCOC1 [Afatinib]", "cell viability of combination": 46.8}, {"compound": "N.N.O=C([O-])C1(C(=O)[O-])CCC1.[Pt+2]", "note": "[Carboplatin] + CN(C)C/C=C/C(=O)Nc1cc2c(Nc3ccc(F)c(Cl)c3)ncnc2cc1O[C@H]1CCOC1 [Afatinib]", "cell viability of combination": 53.1}, {"compound": "Cc1ccc(NC(=O)c2ccc(CN3CCN(C)CC3)cc2)cc1Nc1nc(-c2cccnc2)cs1", "note": "[Masitinib (AB1010)] + CN(C)C/C=C/C(=O)Nc1cc2c(Nc3ccc(F)c(Cl)c3)ncnc2cc1O[C@H]1CCOC1 [Afatinib]", "cell viability of combination": 54.7}, {"compound": "CC(C)(C)c1ccc(C(=O)CCCN2CCC(OC(c3ccccc3)c3ccccc3)CC2)cc1", "note": "[Ebastine] + CN(C)C/C=C/C(=O)Nc1cc2c(Nc3ccc(F)c(Cl)c3)ncnc2cc1O[C@H]1CCOC1 [Afatinib]", "cell viability of combination": 50.3}, {"compound": "CC[C@@H]1/C=C(\\C)C[C@H](C)C[C@H](OC)[C@H]2O[C@@](O)(C(=O)C(=O)N3CCCC[C@H]3C(=O)O[C@H](/C(C)=C/[C@@H]3CC[C@H](Cl)[C@H](OC)C3)[C@H](C)[C@@H](O)CC1=O)[C@H](C)C[C@@H]2OC", "note": "[Pimecrolimus] + CN(C)C/C=C/C(=O)Nc1cc2c(Nc3ccc(F)c(Cl)c3)ncnc2cc1O[C@H]1CCOC1 [Afatinib]", "cell viability of combination": 42.6}, {"compound": "CC(=O)c1cc2c(o1)C(=O)c1ccccc1C2=O", "note": "[Napabucasin] + CN(C)C/C=C/C(=O)Nc1cc2c(Nc3ccc(F)c(Cl)c3)ncnc2cc1O[C@H]1CCOC1 [Afatinib]", "cell viability of combination": 29.7}, {"compound": "CCOC(=O)C1=C(COCCN)NC(C)=C(C(=O)OC)C1c1ccccc1Cl.O=S(=O)(O)c1ccccc1", "note": "(stereo unspecified) [Amlodipine Besylate] + CN(C)C/C=C/C(=O)Nc1cc2c(Nc3ccc(F)c(Cl)c3)ncnc2cc1O[C@H]1CCOC1 [Afatinib]", "cell viability of combination": 51.7}]}]}
